Compound activity (PubChem BioAssay)
sPLA2-III inh: Blocks human group III sPLA2 activity; Q9NZ20; QFRET BODIPY PC-A2 liposome hydrolysis, fluorescence; inhibition, % at 12.2 µM; actives 0.56% (n = 370,000); AID 743126;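 active = inhibition above mean plus 3 SD of compounds lying within the high and low control bounds, cut at about 19% in these data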;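 also: 0% = median of test compound wells and 100% = no enzyme DMSO wells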
Target sequence (Q9NZ20 whole entry, looked up): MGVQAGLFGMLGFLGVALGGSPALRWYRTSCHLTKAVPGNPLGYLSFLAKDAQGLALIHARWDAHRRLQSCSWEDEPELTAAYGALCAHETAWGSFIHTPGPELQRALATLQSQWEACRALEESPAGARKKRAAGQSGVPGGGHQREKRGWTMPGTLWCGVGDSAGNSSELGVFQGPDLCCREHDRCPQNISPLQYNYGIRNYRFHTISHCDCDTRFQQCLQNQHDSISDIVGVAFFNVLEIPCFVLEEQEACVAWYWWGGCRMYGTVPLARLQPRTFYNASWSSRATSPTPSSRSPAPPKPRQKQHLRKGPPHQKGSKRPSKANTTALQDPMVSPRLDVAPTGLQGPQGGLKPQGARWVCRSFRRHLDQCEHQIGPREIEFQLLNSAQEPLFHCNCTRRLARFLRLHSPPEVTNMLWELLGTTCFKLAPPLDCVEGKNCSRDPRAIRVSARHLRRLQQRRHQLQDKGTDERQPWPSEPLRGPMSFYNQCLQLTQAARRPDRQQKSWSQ
MsrA inhibitor: inhibits bovine methionine sulfoxide reductase A; actives 0.75% (n = 360,000); inhibition, % at 15.5 µM; AID 651718; purified bovine MsrA, absorbance read-out; in the data active = inhibition above about 4.5%;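 also: 0% = vehicle wells with enzyme and 100% = reference inhibitor wells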
MsrA act: bovine methionine sulfoxide reductase A activation | actives 0.3% (n = 360,000) | purified bovine MsrA, absorbance read-out | activation, % at 10.6 µM | AID 602163; in the data active = activation above about 7.5%;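 also: 0% = vehicle and 100% = reference activator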
rCAG binder: r(CAG) repeat RNA binding | TO-PRO-1 dye displacement fluorescence | actives 1.3% (n = 370,000) | inhibition, % at 3 µM;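 active = inhibition above the plate cutoff, the mean of all test compounds on that plate plus 3 SD, cut at about 35% in these data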;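 also: 0% = DMSO alone and 100% = 100 µM mitoxantrone as full dye displacement; higher means more dye released from RNA so lower well fluorescence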
rCAG binder conf: r(CAG) RNA repeat binding, confirmation; shares compounds with rCAG binder; TO-PRO-1 dye displacement fluorescence; inhibition, % at 3 µM; actives 70% (n = 4,300); AID 652065;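 active = inhibition above a per-plate cutoff, the mean inhibition of sample wells plus 3 SD, cut at about 35% in these data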;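 also: loss of TO-PRO-1 fluorescence as compound displaces dye from 1x1 AA loop RNA; 0% = DMSO only wells and 100% = 100 µM mitoxantrone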
dCAG dye counter: disrupts DNA CAG TO-PRO-1 complex, flagging rCAG hits. d(CAG) DNA oligo TO-PRO-1 dye displacement, fluorescence. shares compounds with rCAG binder. inhibition, % at 3 µM. actives 94% (n = 4,300);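 active = inhibition above its plate's cutoff, the mean test-well inhibition plus 3 SD, cut at about 4.8% in these data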;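 also: 0% = DNA dye mix with DMSO and 100% = 100 µM mitoxantrone; hits displace the dye from DNA and so lower well fluorescence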
DNA CAG DR: DNA CAG dye complex inhibition, dose response counter-screen; shares compounds with rCAG binder; DNA CAG/GTC duplex TO-PRO-1 dye displacement fluorescence; IC50, µM; actives 20% (n = 250); AID 686960; in the data active = IC50 below about 10 µM
Numbers without * were called inactive; i = inactive; / = no result given. This is a sample that favours compounds with a hit; in the whole collection about 2.8% have one here.

SMILES | sPLA2-III inh | MsrA inhibitor | MsrA act | rCAG binder | rCAG binder conf | dCAG dye counter | others
CCCC(C(=O)O)N1C(=O)/C(=C2\C(=O)N(C)c3ccccc32)SC1=S (stereo not drawn) | 12 | 2 | -3 | 56* | 63* | 26*
COC(=O)[C@H](CC(C)C)NC(=O)NC1CCCc2ccccc21 (stereo partly drawn) | -9 | 0 | -5 | -1 | / | /
Cc1cccc(N2CCN(C(=O)Cc3c(C(=O)O)[nH]c4ccc(Cl)cc34)CC2)c1C | -18 | 0 | -4 | 50* | 72* | 37*
COc1ccc(-c2csc(NC(=O)c3ccccc3Br)c2C(=O)O)cc1 | 3 | 2 | -4 | 55* | 36* | 10*
Cc1ccc(C(=O)CC(SCC(=O)O)c2ccc([N+](=O)[O-])cc2)cc1 (stereo not drawn) | 4 | 0 | -3 | 1 | / | /
Cc1ccc(N2NC(=O)/C(=C/c3ccc(-c4ccc(Cl)c(C(=O)O)c4)o3)C2=O)cc1C | 9 | 0 | -6 | 8 | / | /
CCOc1ccc(C2C3=C(CC(C)(C)CC3=O)N(CCCOC)C3=C2C(=O)CC(C)(C)C3)cc1OC | 3 | 1 | -3 | 0 | / | /
O=S(=O)(c1ccccc1)N1N=C(c2cccs2)CC1c1cccc(O)c1 (stereo not drawn) | -37 | 1 | -2 | 10 | / | /
CCOC(=O)c1c(C)[nH]c(C(=O)COC(=O)CNC(=O)c2ccc(Br)cc2)c1C | 11 | 0 | -2 | 5 | / | /
COc1cc(NS(=O)(=O)c2ccc(NC(=S)Nc3ccccc3)cc2)nc(OC)n1 | 10 | 0 | -2 | 3 | / | /
O=C(CSC1=NS(=O)(=O)c2cc(Cl)ccc2N1)Nc1cccc(F)c1 | -69 | 0 | -3 | 60* | 42* | 12*
C=C1c2cccc(O)c2C(=O)C2C(=O)[C@]3(O)C(=O)C(C(N)=O)C(=O)[C@@H](N(C)C)[C@@H]3[C@@H](O)[C@H]12 (stereo partly drawn) | 2 | 2 | -12 | 85* | 28 | 10*
CCc1nnc(NS(=O)(=O)c2ccc(NC(=O)c3cccc(OC)c3)cc2)s1 | -33 | 0 | -4 | 39* | 27 | 5.5*
CCc1ccccc1NC(=O)Cn1nc(C)n2cccc2c1=O | 6 | -1 | -1 | -2 | / | /
Cc1ccc(C)c(C(=O)CN2C(=O)c3ccccc3C2=O)c1 | 19 | 0 | -2 | 1 | / | /
O=C(NNC(=S)NC1CCCCC1)c1sc2ccccc2c1Cl | -22 | 1 | -5 | 83* | 82* | 54*
CCN(CC)C(=O)Cn1ncc2c1-c1ccccc1OC2 | 10 | 2 | -11 | -1 | / | /
Cc1ccc(SCc2cc(=O)c3c(=O)n(-c4ccccc4)[nH]c3[nH]2)cc1 | 11 | 3 | -11 | 62* | 43* | 17*
O=C(O)c1ccc(NS(=O)(=O)c2ccc3c(c2)C2C=CCC2C(c2ccccc2F)N3)cc1 (stereo not drawn) | -28 | 3 | -4 | 88* | 61* | 27*
C/C(=N\NC(=O)c1cc(O)ccc1O)c1cccc(NC(=O)c2ccc(Cl)cc2)c1 | 7 | 0 | -3 | 37* | 25 | 8.3*
COc1cccc(C2C(C(=O)c3cc4cccc(OC)c4o3)=C(O)C(=O)N2c2cc(C)on2)c1OC (stereo not drawn) | -14 | 2 | -10 | 57* | 65* | 25*
COc1ccc(NS(=O)(=O)c2cccc(C(=O)NCC(c3ccc(OC)cc3)N3CCCC3)c2)cc1 (stereo not drawn) | -19 | 0 | -1 | 0 | / | /
CCc1ccc(NC(=O)CN(c2ccc(OC)cc2)S(=O)(=O)c2c(C)[nH]c(=O)[nH]c2=O)cc1 | -33 | 1 | -5 | 40* | 25 | 4
Cc1ccc(S(=O)(=O)N2[C@@H](c3cccc(C)c3)C(C(=O)O)=C[C@H]2C(C)(C)C)cc1 | -7 | -1 | -5 | 28 | / | /
CCOC(=O)c1sc(N2C(=O)C(O)=C(C(=O)c3ccco3)C2c2ccc([N+](=O)[O-])cc2)nc1C (stereo not drawn) | -5 | 2 | -4 | 80* | 85* | 55*
Cc1ccc(C(=O)OCC(=O)Nc2c(C)nn(-c3ccccc3)c2C)c(O)c1 | 10 | 1 | 0 | 2 | / | /
Cc1ccc2c(c1)N(Cc1ccc([N+](=O)[O-])cc1)C=NS2(=O)=O | -1 | 0 | 0 | 15 | / | /
Cc1ccc(C)c(NC(=O)CSc2sc3c(O)cc(=O)[nH]c3c2C#N)c1 | 6 | 2 | 1 | 51* | 29 | 11*
Cc1[nH]n(-c2ncc(-c3ccccc3)s2)c(=O)c1C(c1ccc(Cl)cc1)C(C#N)C#N (stereo not drawn) | 9 | 1 | 1 | 46* | 81* | 48*
